From article PMC5540273 (PLoS ONE, 2017)

Columns and labels:
Settings in all cases: concentration: 1 μM,replicates: in singlicate; n = 1
[1] = system: FGFR1
[2] = system: FGFR2
[3] = system: FGFR3
[4] = system: FGFR4
[5] = system: FGR
[6] = system: FLT1
[7] = system: FLT3-autoinhibited
[8] = system: FLT3
[9] = system: FLT4
[10] = system: FRK
[11] = system: FYN
[12] = system: GAK
[13] = system: T1, GCN2(Kin.Dom.2,S808G)
T1 construct: gene EIF2AK4

[14] = system: GRK1
[15] = system: T2, GRK2
T2 construct: gene ADRBK1

[16] = system: T3, GRK3
T3 construct: gene ADRBK2

[17] = system: GRK4
[18] = system: GRK7
[19] = system: GSK3A
[20] = system: GSK3B
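Also: KINOMEscan kinase panel screen.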

Compound | %Inh [1] [%] | %Inh [2] [%] | %Inh [3] [%] | %Inh [4] [%] | %Inh [5] [%] | %Inh [6] [%] | %Inh [7] [%] | %Inh [8] [%] | %Inh [9] [%] | %Inh [10] [%] | %Inh [11] [%] | %Inh [12] [%] | %Inh [13] [%] | %Inh [14] [%] | %Inh [15] [%] | %Inh [16] [%] | %Inh [17] [%] | %Inh [18] [%] | %Inh [19] [%] | %Inh [20] [%]
C[C@@H](Oc1cc(-n2cnc3cc(-c4cnn(C)c4)ccc32)sc1C(N)=O)c1ccccc1Cl [GSK580432] | 91.9 | 89 | 92.7 | 38 | 72 | 87 | 28 | 99.4 | 99.8 | 12 | 47 | 95.3 | 99.2 | 4 | 38 | 0 | 85 | 0 | 0 | 0
OCCn1cc(-c2cnc3nnn(Cc4ccc5ncccc5c4)c3n2)cn1 | 0 | 0 | 0 | 0 | 5 | 0 | 0 | 0 | 0 | 0 | 0 | 6 | 0 | 3 | 0 | 1 | 0 | 0 | 0 | 0
O=c1[nH]cc(-c2ccc(O)cc2)c2sc(-c3ccncc3)cc12 [GSK1033723] | 0 | 0 | 16 | 13 | 21 | 9 | 0 | 0 | 1 | 0 | 21 | 16 | 6 | 0 | 0 | 0 | 0 | 0 | 63 | 22
COc1cc2ncn(-c3cc(OCC4CCCCC4)c(C(N)=O)s3)c2cc1OC [GSK204559] | 26 | 3 | 12 | 9 | 29 | 44 | 0 | 0 | 66 | 4 | 29 | 79 | 6 | 23 | 7 | 40 | 27 | 98 | 0 | 0
Cl.Cl.NC[C@H](CC1CCCCC1)NC(=O)c1ccc(-c2ccnc3[nH]ccc23)s1 [GSK1581428] | 26 | 0 | 6 | 0 | 25 | 42 | 26 | 91.9 | 13 | 10 | 17 | 87 | 0 | 93.6 | 55 | 77 | 91.9 | 96.2 | 0 | 9
O=C(NOCC1CC1)c1cc(Br)c(F)c(F)c1Nc1ccc(I)cc1Cl | 0 | 1 | 0 | 0 | 0 | 0 | 0 | 0 | 0 | 0 | 0 | 0 | 10 | 30 | 0 | 0 | 0 | 0 | 33 | 0
COc1cccc(OC)c1C(=O)Nc1cccc(-c2nn3ccccc3c2-c2ccnc(Nc3cccc(F)c3)n2)c1 [GSK361065] | 11 | 0 | 0 | 0 | 23 | 32 | 0 | 49 | 27 | 16 | 22 | 6 | 0 | 0 | 0 | 0 | 0 | 17 | 24 | 0
CC(=O)c1c(-c2ccncc2)[nH]c(-c2ccncc2)c1C [GW493036] | 0 | 0 | 0 | 9 | 27 | 10 | 0 | 0 | 0 | 0 | 37 | 27 | 0 | 0 | 0 | 66 | 0 | 0 | 81 | 58
Cc1ccc(Nc2ccnc(Nc3ccc4c(c3)CS(=O)(=O)C4)n2)cc1O.Cl [GW579362] | 84 | 79 | 73 | 41 | 97 | 99.6 | 92.7 | 99 | 100 | 99.1 | 97.9 | 87 | 98.4 | 2 | 0 | 22 | 82 | 0 | 63 | 23
O=C1NCCc2[nH]c(-c3ccncc3)cc21 | 0 | 4 | 10 | 0 | 20 | 6 | 12 | 0 | 0 | 0 | 0 | 5 | 0 | 14 | 25 | 36 | 3 | 27 | 88 | 54
O=C(Nc1n[nH]c2cc(-c3ccco3)ccc12)C1CC1 [SB-737447] | 14 | 0 | 6 | 0 | 0 | 0 | 4 | 59 | 0 | 0 | 0 | 5 | 25 | 23 | 0 | 0 | 68 | 3 | 96.2 | 66
CC(=O)Nc1ccc(-c2cc3ncnc(SCC(=O)O)c3s2)cc1 | 27 | 15 | 0 | 0 | 21 | 5 | 33 | 39 | 0 | 0 | 0 | 59 | 0 | 0 | 11 | 19 | 6 | 0 | 0 | 3
CN(c1ccc2c(c1)nc(NCc1ccc(F)cc1)n2C)c1ccnc(Nc2ccc(CS(C)(=O)=O)cc2)n1.Cl [GW813244] | 75 | 59 | 21 | 22 | 28 | 98.9 | 1 | 98.3 | 99.9 | 77 | 74 | 15 | 68 | 27 | 0 | 0 | 0 | 0 | 14 | 11
CC(C(=O)NC1CCN(c2ccnc(Nc3ccc(F)cc3)n2)C1)c1ccc(Cl)cc1 (centres unmarked) [GSK1379713] | 0 | 11 | 9 | 0 | 0 | 33 | 0 | 8 | 0 | 0 | 14 | 0 | 0 | 0 | 0 | 0 | 12 | 0 | 0 | 0
Cc1cccc(-c2nc(Nc3ccncc3)c3sccc3n2)n1 [GW869641] | 16 | 0 | 7 | 8 | 11 | 26 | 14 | 41 | 15 | 1 | 0 | 13 | 5 | 0 | 17 | 11 | 15 | 42 | 0 | 40
O=C(Nc1cccc(C(F)(F)F)c1)c1cccc(Oc2ccc3nccn3n2)c1 | 24 | 15 | 5 | 6 | 0 | 97.4 | 17 | 18 | 78 | 87 | 62 | 0 | 0 | 9 | 0 | 35 | 10 | 0 | 0 | 2
CS(=O)(=O)Nc1ccc(-c2ccnc3[nH]ccc23)cc1 [GSK993273] | 29 | 20 | 4 | 8 | 16 | 56 | 10 | 74 | 28 | 0 | 0 | 26 | 0 | 18 | 0 | 22 | 71 | 76 | 0 | 17
C[C@@H](Oc1cc(-n2cnc3cc(-c4ccncc4)ccc32)sc1C(N)=O)c1ccccc1Cl [GSK479719] | 46 | 57 | 71 | 34 | 40 | 54 | 24 | 97.3 | 97.1 | 15 | 29 | 59 | 69 | 100 | 0 | 62 | 62 | 0 | 13 | 24
Cn1ccc2ncnc(Oc3ccc(NC(=O)Nc4cnn(C(C)(C)C)c4)c(Cl)c3)c21 | – | 14 | 1 | 0 | 10 | 97.4 | 8 | 99.2 | 98.3 | 70 | 0 | 0 | 23 | 18 | 2 | 6 | 3 | 0 | 14 | 0
CC(=O)Nc1nc2cnc(Nc3cc(NC(=O)c4cccc(CC(C)(C)C#N)c4)ccc3C)nc2s1 | 0 | 1 | 4 | 0 | 24 | 3 | 0 | 8 | 73 | 83 | 0 | 9 | 0 | 0 | 15 | 0 | 0 | 44 | 0 | 2
Cc1ccn2nc(-c3ccc(F)cc3)c(-c3ccncc3)c2c1.Cl [GW457859] | 0 | 85 | 4 | 0 | 0 | 15 | 14 | 0 | 0 | 0 | 0 | 0 | 0 | 0 | 0 | 40 | 0 | 59 | 9 | 0
